Screens from PubChem.
Sampled rows, rich in hits. Any-hit rate of the full collection: about 3.1%.
EPAC1 agonist = Validation qHTS for agonist of cAMP-regulated guanine nucleotide exchange factor 3 (EPAC1) | AID 1645883, 2021 | Rap guanine nucleotide exchange factor 3 (Homo sapiens), O95398 | Potency, µM, inactives show max response, positive = active, actives largely listed as activators | 1% of 16,000 active | EPAC1 Rap1b BODIPY-GDP exchange, fluorescence; note: nearly all actives have a fitted effect of over 70% in size
EPAC2 antag = Validation qHTS for antagonist of cAMP-regulated guanine nucleotide exchange factor 4 (EPAC2); 1.7% of 16,000 active; Potency, µM (top dose mostly 112 µM), inactives show top-dose activity, negative = inhibition, most hits filed as inhibitors; EPAC2 Rap1B BODIPY-GDP exchange, fluorescence; Rap guanine nucleotide exchange factor 4 (Homo sapiens), Q8WZA2; AID 1645886, 2021;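 note: 100% = activation by cAMP agonist control; nearly all actives have a fitted effect of over 40% in size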
Target sequence (Q8WZA2 whole entry, looked up): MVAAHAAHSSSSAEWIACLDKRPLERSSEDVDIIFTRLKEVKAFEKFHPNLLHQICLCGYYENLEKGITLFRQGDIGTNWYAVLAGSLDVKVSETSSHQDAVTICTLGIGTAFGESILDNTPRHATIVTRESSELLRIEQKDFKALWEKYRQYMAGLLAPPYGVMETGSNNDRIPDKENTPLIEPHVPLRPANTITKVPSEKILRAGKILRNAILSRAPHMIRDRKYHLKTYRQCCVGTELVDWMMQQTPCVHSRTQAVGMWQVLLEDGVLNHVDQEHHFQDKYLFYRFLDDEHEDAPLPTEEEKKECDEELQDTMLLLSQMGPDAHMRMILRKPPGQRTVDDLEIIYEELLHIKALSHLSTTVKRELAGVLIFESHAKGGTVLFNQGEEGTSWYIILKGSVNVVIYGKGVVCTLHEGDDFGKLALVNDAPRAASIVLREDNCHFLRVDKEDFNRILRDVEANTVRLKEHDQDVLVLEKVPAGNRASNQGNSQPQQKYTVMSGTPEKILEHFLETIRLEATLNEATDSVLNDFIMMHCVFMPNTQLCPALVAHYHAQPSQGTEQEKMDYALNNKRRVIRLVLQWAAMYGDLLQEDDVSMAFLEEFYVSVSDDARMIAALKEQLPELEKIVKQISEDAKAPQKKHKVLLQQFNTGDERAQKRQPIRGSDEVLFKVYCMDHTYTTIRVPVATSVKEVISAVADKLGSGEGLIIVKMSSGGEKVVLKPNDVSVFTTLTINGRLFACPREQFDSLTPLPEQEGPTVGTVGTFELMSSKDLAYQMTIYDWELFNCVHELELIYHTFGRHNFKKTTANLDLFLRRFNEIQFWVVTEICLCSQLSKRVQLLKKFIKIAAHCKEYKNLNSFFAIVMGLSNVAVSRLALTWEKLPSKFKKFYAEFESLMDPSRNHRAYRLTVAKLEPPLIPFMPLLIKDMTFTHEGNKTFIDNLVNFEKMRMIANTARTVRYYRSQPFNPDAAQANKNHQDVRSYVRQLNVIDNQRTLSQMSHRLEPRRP
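Normalized against a 6.5 mM cAMP agonist control, compounds were tested on 100 nM EPAC2 exchanging Rap1B-bound BODIPY-GDP (250 nM) for 50 uM GDP. Fluorescence drop (ex 480, em 540 nm) was tracked at room temperature over 30 min at 5-min intervals.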
* = called active by the depositor; ? = inconclusive; ! = repeats disagree; [ ] = dose if it differs, or a comment. Calls come from the whole dose curve; as a rule, active = well fitted curve in the direction sought with a large enough effect; inconclusive = small, poorly fitted or top-dose-only effect, or another doubt; inactive = no such curve, though single readings can be large; an effect the other way counts as inactive or inconclusive. Unless noted, % is set by controls: 0 for no effect and ±100 for the full control effect; potency is the fitted concentration of half-maximal effect.

SMILES	EPAC1 agonist	EPAC2 antag
COc1ccc2[nH]cc(CCNc3nc(-c4ccccc4OC)nc4ccccc34)c2c1	?	-21%
CC1(C)[C@@H](O)CC[C@]2(C)C3C(=O)C=C4C5C[C@@](C)(C(=O)O)CC[C@]5(C)CC[C@@]4(C)[C@]3(C)CC[C@@H]12 (stereo not given in full)	-15%	4µM*
CN(C)c1ncc2ncc(=O)n(Cc3cccs3)c2n1	-6%	45µM*
C=C1C(=O)O[C@H]2[C@H]1CC/C(C)=C\CC[C@@]1(C)O[C@@H]21	-13%	22%
COc1ccc(CNC(=O)C[C@H]2C(=O)N(Cc3ccc(OC)cc3)C[C@@H]2Cc2ccccc2)cc1	2%	?
COc1ccc(CNc2ncncc2-c2cccnc2)c(OC)c1	8%	-32%
COc1cccc(C(=O)N(Cc2cc3ccc(C)cc3nc2N(C)C)C2CC2)c1OC	-2%	14µM*
Brc1c(Br)c(Br)c2[nH]cnc2c1Br	-9%	-1%
CC1(C)S[C@@H]2[C@H](NC(=O)[C@H](N)c3ccccc3)C(=O)N2[C@H]1C(=O)OCOC(=O)[C@@H]1N2C(=O)C[C@H]2S(=O)(=O)C1(C)C	6%	1%
CO[C@H]1[C@H](NC(=O)c2ccsc2)c2ccccc2C12CCN(Cc1cc3ccccc3o1)CC2	29%	-10%
CC(C)=CCc1c2c(c3occ(-c4ccc(O)cc4)c(=O)c3c1O)C=CC(C)(C)O2	-170%	32µM*
CCOC(=O)C1=C(C)NC(C)=C(C(=O)OC)C1c1cccc(Cl)c1Cl (stereo not given)	56µM*!	?
O=c1c(-c2cccs2)nc2cnc(N3CCOCC3)nc2n1Cc1ccc(F)cc1	1%	-1%
Cc1ccc(C(=O)Nc2cccc(-c3nc(CNC(=O)c4cccc(C)c4C)c(C)o3)c2)s1	-13%	6%
c1cnc2cc3c(cc2n1)[C@@H]1CNC[C@H]3C1	10%	-3%
COc1ccc(-c2nc3cc(F)ccc3cc2CN(C(=O)c2cccc(OC)c2)C2CC2)cc1	-1%	1%
COc1cc(CN2CCC3(CCC(CNC(=O)c4ccccc4)O3)CC2)cc(OC)c1 (stereo not given)	-14%	5%
O=S(=O)(O)c1cc(O)c2c(N=Nc3ccc(Nc4ccccc4)c4c(S(=O)(=O)O)cccc34)cc(S(=O)(=O)O)cc2c1	9%	?
O=c1c(-c2cc(F)cc(F)c2)nc2cnc(N3CCNCC3)nc2n1Cc1ccc(F)cc1	?	50µM*
Cc1cccc(C)c1NC(=O)C(C)N (stereo not given)	89µM*!	-13%
COC(=O)[C@@H]1C2CC3c4[nH]c5cc(OC)ccc5c4CCN3CC2C[C@H](OC(=O)c2cc(OC)c(OC)c(OC)c2)C1OC (stereo not given in full)	100µM*	-21%
Nc1cc(N)cc(N)c1	10%	56µM*
CCC(=O)O[C@H]1CC[C@H]2[C@@H]3CCc4cc(O)ccc4[C@H]3CC[C@]12C	-160%	50µM*
Cn1cccc1C(=O)N1CCC[C@@]2(CCN(c3cccc(-c4ccccc4)c3)C2)C1	17%	-29%
C=C[C@@](C)(O)CC[C@@H]1[C@@]2(C)CCCC(C)(C)[C@@H]2CC[C@@]1(C)O	-27%	?
SMILES	EPAC1 agonist	EPAC2 antag
COc1ccc(SC[C@H](C)CN2CC[C@H](C)CCC2=O)cc1	3%	50µM*
CC[C@@]1([C@@H]2O[C@@H]([C@H]3O[C@@](O)(CO)[C@H](C)C[C@@H]3C)C[C@@H]2C)CC[C@H]([C@]2(C)CC[C@]3(C[C@H](O)[C@@H](C)[C@@H]([C@@H](C)[C@@H](OC)[C@H](C)C(=O)O)O3)O2)O1 (stereo in doubt)	-29%	-12%
C[C@@H]1CN(Cc2ccc3c(c2)CN(Cc2cccn2-c2cccnc2)CCO3)C[C@H](C)O1	7%	0%
NCCCC[C@H](N)C(=O)O	-3%	-12%
N[C@H](C(=O)O)[C@@H]1CC(Cl)=NO1	?	33%
CC#CCC(C)[C@H](O)/C=C/[C@@H]1[C@H]2c3cccc(CCCC(=O)O)c3O[C@H]2C[C@H]1O (stereo not given in full)	15%	-16%
COc1cccc(Nc2ncc3nc(-c4ccccc4)c(=O)n(C4CC4)c3n2)c1	-37%	-12%
COc1cccc(Nc2ncc3nc(-c4ccc(Cl)cc4)c(=O)n(CCC#N)c3n2)c1	-195%	?
Cc1cc(NC(=O)Nc2ccc3c(ccn3C)c2)sn1	2%	?
C[C@@H]1C[C@H]2C3C[C@H](F)C4=CC(=O)C=CC4(C)[C@@]3(F)[C@@H](O)CC2(C)[C@@]1(O)C(=O)COC(=O)C(C)(C)C (stereo not given in full)	-12%	-2%
Oc1c(Cl)cc(Cl)cc1Sc1cc(Cl)cc(Cl)c1O	-9%	56µM*
O=c1c(-c2cccs2)nc2cnc(N3CCOCC3)nc2n1CCc1ccccc1	100µM*	7%
c1ccc2c(N3CCCCCC3)nc(CN3CCCCC3c3nccs3)nc2c1 (stereo not given)	1%	20µM*
CC(=O)N[C@@H](CSC/C=C(\C)CC/C=C(\C)CC/C=C(\C)CCC=C(C)C)C(=O)O	-2%	89µM*!
CC(CN1c2ccccc2Sc2ccc(S(=O)(=O)N(C)C)cc21)N(C)C (stereo not given)	-54%	10%
COC(=O)c1c(C)cc(OC)cc1O	-32%	?
COc1cccc(Nc2ncc3nc(-c4cc(F)cc(F)c4)c(=O)n(CCC#N)c3n2)c1	112µM*	?
COCc1ccc(CN2CCOc3c(cc(-c4cc(C)c5cccc(OC)c5n4)cc3OC)C2)o1	6%	?
COC(=O)C1=C(C)NC(C)=C([N+](=O)[O-])C1c1ccccc1C(F)(F)F (stereo not given)	2%	40µM*!
COc1ccc(CN2CCCC(c3nc(-c4ccncc4)ncc3-c3ccccc3C)C2)c(OC)c1 (stereo not given)	16%	?
Cc1cccc(C(=O)NCc2nc(-c3cccc(NC(=O)c4ccoc4C)c3)oc2C)n1	19%	-14%
Cc1nc(NCc2c(C)nn(C)c2Cl)sc1-c1ccn(CC2COc3ccccc3O2)n1 (stereo not given)	6%	?
COc1ccc(C(=O)/C(Br)=C\C(=O)O)cc1	-13%	7%
CN(Cc1cnc2ccccn12)C(=O)c1cc(NC(=O)c2ccccc2)cc2ncn(C3CCCC3)c12	24%	-33%
O=C[C@H](O)[C@@H](O)[C@@H](O)[C@H](O)CO	-42%	-1%
SMILES	EPAC1 agonist	EPAC2 antag
CC[C@H]1OC(=O)[C@H](C)[C@@H](O[C@H]2C[C@@](C)(OC)[C@@H](O)[C@H](C)O2)[C@H](C)[C@@H](O[C@@H]2O[C@H](C)C[C@H](N(C)C)[C@H]2O)[C@](C)(O)C[C@@H](C)/C(=N\OCOCCOC)[C@H](C)[C@@H](O)[C@]1(C)O	-27%	17%[56.6 µM]
COc1cccc(Nc2ncc3nc(-c4cc(F)cc(F)c4)c(=O)n(C4CC4)c3n2)c1	100µM*	-6%
OC1(c2cccnc2)CCN(Cc2ccc3c(c2)CN(Cc2cccc(C(F)(F)F)c2)CCO3)CC1	18%	-29%
Cc1ccc2c(/C=C/c3ccc(N(C)C)cc3)ccnc2c1C	100µM*	6%
COc1cccc(-c2nc3cc4c(cc3cc2CN(C(=O)c2cccs2)C2CC2)CCC4)c1OC	-4%	?
COC(=O)[C@H]1[C@@H]2C[C@@H]3c4[nH]c5ccccc5c4CCN3C[C@H]2CC[C@H]1O	-3%	-7%
O=c1c(-c2cc(F)cc(F)c2)nc2cncnc2n1Cc1ccccc1Cl	?	-13%
CCC1(C2CCN(Cc3cc4ccccc4o3)CC2)NC(=O)N(CC2COc3ccccc3O2)C1=O (stereo not given)	?	-19%
O=C1N[C@@H](Cc2c[nH]c3ccccc23)C(=O)N[C@H]1Cc1c[nH]c2ccccc12	4%	-1%
O=c1c(-c2ccccc2)nc2cnc(Nc3ccccc3)nc2n1Cc1cccs1	112µM*	11%
